Screens (PubChem)
An excerpt weighted towards active compounds, which were near 2.8% of everything screened.
DRD3 agonist: qHTS of D3 Dopamine Receptor Agonist: qHTS. max activation, %. 410,000 tested, 0.58% active. D(3) dopamine receptor (Homo sapiens), P35462. D3R DiscoveRx beta-arrestin cells, luminescence, 90 min; in the data active means max activation above about 30%
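Cells at 1500/well, incubated overnight, then treated with pinned compounds (dopamine as control) for 90 min at 37 degrees C. DiscoveRx reagent added for 30 - 60 minutes at room temperature; luminescence read.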
CBFb-RUNX1 inh: qHTS Assay for Compounds Blocking the Interaction Between CBF-beta and RUNX1 for the Treatment of Acute Myeloid Leukemia | AlphaScreen CBFb-His/RUNX1-biotin binding, biochemical | 230,000 tested, under 10 active | AID 1477, 2009 | Runt-related transcription factor 1 (Homo sapiens) + Core-binding factor subunit beta … | Potency, µM (titrated, usually from 59.8 µM), most hits filed as inhibitors
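Compounds were screened at multiple concentrations against a preformed CBF-beta(His)/RUNX1(biotin) complex (30 nM of each) for 15 min at room temperature, followed by 90 min with nickel and streptavidin beads and AlphaScreen reading.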
Integrin act MD: qHTS for Activators of Integrin-Mediated Alleviation for Muscular Dystrophy; alpha7betagal myoblasts, beta-gal FDG fluorescence, 48 h; Potency, µM (top dose mostly 38.3 µM), most hits filed as activators; AID 624291, 2012; 350,000 tested, 0.064% active; further: nearly all actives have a fitted effect of over 60% in size
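alpha7betagal+/- myoblasts (passage 13, 250/well) treated 48 h at 37C with compounds at 1:260 dilution of DMSO stock. Lysed, then beta-galactosidase activity read as FDG fluorescence (ex 480/em 540) after 30 min, with pre-read for autofluorescence.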
DRD3 antagonist: qHTS of D3 Dopamine Receptor Antagonist: qHTS; D(3) dopamine receptor (Homo sapiens), P35462; D3R cells, DiscoveRx beta-arrestin luminescence, antagonist mode; active compounds read low; max response, negative = inhibition, %; 360,000 tested, 2.5% active; AID 652054, 2013; in the data active means max response below about -50%; inconclusive means no clear call, values can overlap the other calls
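Cells expressing the human receptor were seeded at 1500 cells/well, incubated overnight at 37 degrees C in 5% CO2, then exposed to library compounds with dopamine controls for 90 minutes at 37 degrees C before luminescent detection.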
PTHR1 agonist: qHTS for PTHR1 Agonists: Primary Screen; Parathyroid hormone/parathyroid hormone-related peptide receptor (Homo sapiens), Q03431; HEK293 GP2 PTHR1 cells, GloSensor cAMP luminescence, 1 h; Potency, µM (series often up to 115 µM), most hits filed as activators; 410,000 tested, 0.075% active; AID 743266, 2014; further: nearly all actives have a fitted effect of over 55% in size
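HEK-293-derived GP2 cells expressing PTHR1 and a GloSensor cAMP reporter, 3,000/well, plated overnight, given luciferin plus IBMX (each 0.5 mM as added) for 1 h at 37 °C, then compound for 1 h at 37 °C. Luminescence was read after 15 min at room temperature.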
MBNL1-CUG inh: qHTS Assay for Inhibitors of MBNL1-poly(CUG) RNA binding | Muscleblind-like protein 1 (Homo sapiens), Q9NR56 | TR-FRET MBNL1-His/biotin-(CUG)12 binding, 665/545 ratio | Potency, µM (titrated, usually from 57.5 µM), hits mostly inhibitors | 280,000 tested, 0.036% active; active means well fitted inhibition curve with a large enough effect in the signal ratio, with a control signal flat, not every such curve was filed as active; inconclusive means small, poorly fitted or top-dose-only effect, or effect the other way, or a change in a side signal; inactive means no such curve, though single readings can be large or run the other way; the % refers to the signal ratio
Target sequence (Q9NR56 whole entry, looked up): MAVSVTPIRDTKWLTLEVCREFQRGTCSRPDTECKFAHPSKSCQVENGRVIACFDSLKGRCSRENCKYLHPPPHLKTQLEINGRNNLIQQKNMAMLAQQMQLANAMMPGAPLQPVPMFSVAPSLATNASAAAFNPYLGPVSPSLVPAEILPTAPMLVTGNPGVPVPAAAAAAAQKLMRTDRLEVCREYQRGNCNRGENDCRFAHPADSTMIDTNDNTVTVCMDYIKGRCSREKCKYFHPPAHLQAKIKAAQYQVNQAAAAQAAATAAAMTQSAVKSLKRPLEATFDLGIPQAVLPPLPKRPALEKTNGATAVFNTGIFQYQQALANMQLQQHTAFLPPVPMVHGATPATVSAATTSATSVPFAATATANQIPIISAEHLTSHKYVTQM
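Ratiometric TR-FRET (665 over 545 nm, excitation 340 nm) tracks disruption of MBNL1-His/biotin-(CUG)12 complex after 60 min at room temperature, with compounds at 92 nM to 58 uM final.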
A number is an active result; n = inactive; u = inconclusive; x = no result given; [ ] = another dose, or the depositor's remark. Unless noted, the call rests on the fitted dose curve; in most records, active means well fitted curve in the direction sought with a large enough effect; inconclusive means small, poorly fitted or top-dose-only effect, or another doubt; inactive means no such curve, though single readings can be large; an effect the other way counts as inactive or inconclusive.

SMILES	DRD3 agonist	CBFb-RUNX1 inh	Integrin act MD	DRD3 antagonist	PTHR1 agonist	MBNL1-CUG inh
Cc1cc(C(=O)NCCc2ccccc2)ccc1[N+](=O)[O-]	n	n	n	-55	n	u
O=C(CC(=O)c1cc(Cl)ccc1O)c1ccccc1	n	n	n	n	n	n
Cc1ccc(CN2CCN(C/C(Cl)=C/c3ccccc3)CC2CCO)o1 (stereo not drawn)	n	n	n	n	n	n
CCOC(=O)c1nnc(-c2ccc(C)cc2)nc1Sc1ccccc1Cl	n	n	n	-85	n	n
Fc1ccccc1N1CCN(c2ncnc3c2nc2n3CCCCC2)CC1	n	x	x	x	n	x
COc1ccc(N2CCN(CC(O)COc3ccc(F)cc3)CC2)cc1 (stereo not drawn)	n	x	n	-66.4	n	n
O=C(c1cnc2sccn2c1=O)N1CCCc2ccccc21	n	n	n	-52	n	n
O=C(NCCS(=O)(=O)N1CCN(c2ccccc2)CC1)c1ccccc1F	n	x	n	n	n	x
COc1ccc(CCNc2ccc(C(CC(N)=O)NC(=O)c3ccc(Br)cc3)cc2[N+](=O)[O-])cc1 (stereo not drawn)	n	n	n	-67.9	n	n
CCN1CCN(CCCNC(=O)c2cc3cc4ccc(OC)cc4nc3o2)CC1	n	n	n	n	n	u
SC(COCc1ccccc1)CN1CCN(Cc2ccc3c(c2)OCO3)CC1 (stereo not drawn)	n	n	n	-55.2	n	n
Cn1ncc([N+](=O)[O-])c1C(=O)Nc1ccc(-c2nc3ccccc3o2)cc1	n	n	u	n	n	x
CCc1ccc(OCC(=O)Nc2ccc3c(c2)c2ccccc2n3CC)cc1	n	x	x	x	n	x
CC(=O)Nc1ccc(/C(C)=N/Nc2nc(Nc3cccc4ccccc34)nc(N3CCOCC3)n2)cc1	n	n	n	n	n	n[11.5 µM]
CCCCNc1c(-c2ccc(OC)c(SC(C)CC)c2)nc2cnccn12 (stereo not drawn)	53	x	n	n	n	x
Cc1c(O)ccoc1=O	n	n	n	n	n	n
COc1ccccc1-n1nc(-c2ccccc2)c2cnc3cc(C(F)(F)F)ccc3c21	n	x	x	x	n	x
CCN1CCN(CC(O)COCC2COc3ccccc3O2)CC1 (stereo not drawn)	n	n	n	n	n	n
Cc1cccc(C)c1OCCCn1c(CCNC(=O)C2CCCCC2)nc2ccccc21	n	x	x	x	n	x
COC(=O)C1=C(C(=O)OC)[C@@H]2N(C)c3ccccc3[C@@]23C[C@@H](CO)N(C(=O)c2cccs2)C3=N1	n	x	n	-51	n	x
COC(=O)c1ccc(CNC(=O)C(NC(=O)c2ccco2)C(C)C)cc1 (stereo not drawn)	n	x	n	n	n	n
CC1(C(=O)NS(=O)(=O)c2ccc(C#N)cc2)CCN1C(=O)Cc1ccsc1 (stereo not drawn)	n	x	x	n	n	x
COc1ccc(CC(N)c2csc(Nc3nc(C)cnc3C)n2)cc1 (stereo not drawn)	n	x	x	n	n	x
Cc1ccc([N+](=O)[O-])cc1S(=O)(=O)N1CCn2cccc2C1c1ccccc1F (stereo not drawn)	n	x	x	x	n	x
O=C(CCN1C(=O)S/C(=C\c2cccs2)C1=O)Nc1nccs1	n	n	n	n	u	u
SMILES	DRD3 agonist	CBFb-RUNX1 inh	Integrin act MD	DRD3 antagonist	PTHR1 agonist	MBNL1-CUG inh
O=C1CCCCC1(O)Cc1ccc2c(c1)OCO2 (stereo not drawn)	n	x	n	n	n	x
CCOC(=O)CSc1nc2ccccc2c(=O)n1NC(=O)c1ccccc1	35	n	n	n	n	n
COc1ccccc1CCNC(C)CCc1ccc(O)cc1 (stereo not drawn)	n	x	n	n	n	n
CO[C@H]1C[C@H](O[C@H]2[C@H](C)O[C@@H](O[C@@H]3/C(C)=C/C[C@@H]4C[C@@H](C[C@]5(C=C[C@H](C)[C@@H](C6CCCCC6)O5)O4)OC(=O)[C@@H]4C=C(C)[C@@H](O)[C@H]5OC/C(=C\C=C\[C@@H]3C)[C@]54O)C[C@@H]2OC)O[C@@H](C)[C@@H]1O	n	x	x	x	x	x
CSc1ccc(/C=C/c2nc3ccccc3n2S(=O)(=O)c2ccc(Br)cc2)cc1	n	x	x	x	n	x
COc1ccccc1N1CCN(C2CCN(C(=O)COc3ccccc3)CC2)CC1	n	n	n	-60.6	n	n
CCCCC/C=C\C/C=C\CCCCCCCC(=O)NC(C)c1ccccc1 (stereo not drawn)	n	x	x	x	x	x
COC(=O)C(Cc1ccccc1)NC(=O)CC(C)CC(=O)Nc1ccc(C)cc1 (stereo not drawn)	n	x	n	n	n	n
COCCNC(=S)Nc1cc(OC)c(OC)cc1C#N	n	n	n	-50.8	n	n
O=C(NCCCN1CCc2ccccc2C1)Nc1ccc(Br)cc1	n	n	n	-55	n	n
CCOC(=O)C(=C1Nc2ccccc2N1)n1c(-c2cccnc2)nc2ccccc21	n	x	x	-65	n	x
OC(COc1ccc(Cl)cc1)CN1CCN(c2ccccc2)CC1 (stereo not drawn)	n	x	n	-87.0	n	n
O=C(c1cc2ccccc2o1)N1CCN(CCOc2ccccc2)CC1	57.6	x	n	n	n	x
O=C1C=CC(O)(c2cc(=O)c3c(O)cc(O)cc3o2)C=C1	n	n[2.36 µM]	n	-80	n	n
S=C(NCCc1ccccc1)N1CCc2ccccc2C1	n	u	n	n	n	n
CCN1CC(CN(C)Cc2nc(-c3ccc(C(F)(F)F)cc3)oc2C)CC1=O (stereo not drawn)	n	n	n	n	n	n
Cc1c(C(=O)N2CCC(C)(C(=O)NS(=O)(=O)C3CC3)C2)oc2ccccc12 (stereo not drawn)	n	x	x	n	n	x
Cc1[nH]c2ccccc2c1CN1CCN(c2ccccn2)CC1	n	n	n	-66.6	n	n
Cc1cc(CSc2nc(C)cc(=O)[nH]2)c2ncccc2c1	31	n	n	n	n	n
CSc1nc(N2CCOCC2)c2c3c(sc2n1)CCC3	n	n	n	-65	n	n
CC1(Oc2ccc(-n3ccnc3)cc2)CCN(Cc2cccn2-c2nccs2)C1 (stereo not drawn)	56	x	x	n	n	x
COc1cccc2c1OCC(CN1CCN(Cc3ccccc3F)C(CCO)C1)=C2 (stereo not drawn)	n	x	n	n	n	n
O=C(CSc1ccccc1F)NCCCN1CCCC1=O	n	x	n	n	n	x
Cc1cc(C)c(C2C(C#N)=C(N)Oc3n[nH]c(C)c32)cc1CN1CCOCC1 (stereo not drawn)	n	n	n	-60	n	n
Cc1ccccc1OCCCN1CCCC1	n	n	n	-60	n	n
O=C1C=CC(=O)N1	n	x	x	-83	n	x
COc1ccc(C(CNC(=O)C(C)(C)Oc2ccc(Cl)cc2)N2CCOCC2)cc1 (stereo not drawn)	n	x	n	-75	n	x
